Assay results taken from PubChem BioAssay (NCATS).
Results filed as inconclusive are left out. The source made the active and inactive calls. Unless noted, the call rests on the fitted dose curve; in most records, active means well fitted curve in the direction sought with a large enough effect; inconclusive means small, poorly fitted or top-dose-only effect, or another doubt; inactive means no such curve, though single readings can be large; an effect the other way counts as inactive or inconclusive.

How the values were obtained:
[1] = biological target: Lysosomal acid glucosylceramidase (Homo sapiens) (UniProt P04062); experiment: Glucocerebrosidase-p2 (AID 348; in the data active means potency below about 10 µM; further: potency means the concentration at half of the fitted maximal effect); conditions: purified GBA, blue fluorogenic substrate, 40 min
Lysosomal acid glucosylceramidase (Homo sapiens), sequence (P04062 whole entry, looked up): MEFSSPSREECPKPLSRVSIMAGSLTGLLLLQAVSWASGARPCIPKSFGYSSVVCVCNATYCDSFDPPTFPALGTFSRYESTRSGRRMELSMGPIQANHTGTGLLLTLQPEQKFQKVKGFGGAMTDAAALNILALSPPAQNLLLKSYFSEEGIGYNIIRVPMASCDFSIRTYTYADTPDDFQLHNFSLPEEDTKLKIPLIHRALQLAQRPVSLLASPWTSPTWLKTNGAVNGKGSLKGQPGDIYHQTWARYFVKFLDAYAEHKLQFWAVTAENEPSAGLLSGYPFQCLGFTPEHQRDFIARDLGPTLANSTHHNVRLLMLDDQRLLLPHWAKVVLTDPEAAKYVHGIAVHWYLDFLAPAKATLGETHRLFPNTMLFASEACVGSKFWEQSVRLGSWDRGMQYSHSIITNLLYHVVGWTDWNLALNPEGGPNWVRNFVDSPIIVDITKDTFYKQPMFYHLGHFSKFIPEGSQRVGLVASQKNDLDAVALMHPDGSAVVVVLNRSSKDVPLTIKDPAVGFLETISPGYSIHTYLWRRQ
Procedure, shortened: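 Compounds titrated from 0.6 nM upwards against 0.2 nM enzyme in pH 5.9 citric acid/KH2PO4, taurocholate, tween-20; blue fluorogenic substrate 80 uM, 40 min room temperature, stopped and read Ex 365/Em 440 for AC50.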

[2] = AP1 Signaling Pathway (AID 357; active means well fitted curve in either direction with a large enough effect, not every such curve was filed as active; further: on the % scale 0 is the no-effect control and ±100 the full control effect); conditions: ME-180 AP-1-bla reporter, EGF-induced, beta-lactamase ratio, 5 h; at 7.69 µM (top of the series) unless noted
Procedure, shortened: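 ME-180 cells with beta-lactamase reporter under AP-1 response element, stimulated with EC50 EGF; compounds tested in titration series, 5 h at 37 °C. CCF4 substrate added 2.5 h at room temperature; 460/530 nm emission ratio gave %activity and AC50.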

[3] = biological target: Cytochrome P450 1A2 (Homo sapiens) (UniProt P05177); experiment: p450-cyp1a2 (AID 410; calls by dose curve; further: potency means the concentration at half of the fitted maximal effect); conditions: recombinant CYP1A2, luciferin-ME demethylation, luminescence; series mostly up to 57 µM
Cytochrome P450 1A2 (Homo sapiens), sequence (P05177 whole entry, looked up): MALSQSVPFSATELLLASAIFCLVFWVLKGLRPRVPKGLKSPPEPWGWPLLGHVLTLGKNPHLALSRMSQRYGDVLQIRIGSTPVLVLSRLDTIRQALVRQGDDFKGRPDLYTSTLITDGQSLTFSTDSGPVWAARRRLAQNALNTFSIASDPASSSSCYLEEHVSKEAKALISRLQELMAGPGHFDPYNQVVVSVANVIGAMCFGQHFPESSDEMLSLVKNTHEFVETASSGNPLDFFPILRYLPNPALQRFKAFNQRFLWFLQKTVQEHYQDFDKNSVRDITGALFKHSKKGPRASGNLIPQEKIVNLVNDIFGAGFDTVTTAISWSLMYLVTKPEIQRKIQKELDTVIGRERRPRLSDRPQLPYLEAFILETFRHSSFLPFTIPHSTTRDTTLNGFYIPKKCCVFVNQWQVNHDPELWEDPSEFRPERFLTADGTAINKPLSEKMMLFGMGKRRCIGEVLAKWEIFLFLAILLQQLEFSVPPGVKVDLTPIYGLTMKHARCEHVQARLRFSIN
Procedure, shortened: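 Human CYP1A2 (20nM) demethylated Luciferin-ME at its Km (100uM) in 100mM KPO4. After 10 min compound preincubation, NADPH regeneration ran the reaction 60 min at room temperature. Luciferin was read by luminescence, normalized to 57 uM furafylline.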

[4] = NFAT Signaling Pathway (AID 444; active means well fitted curve in either direction with a large enough effect, not every such curve was filed as active;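 further: carbachol stimulus at about its EC50 of 1 µM final; on the % scale 0 is the no-effect control and ±100 the full control effect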); conditions: Jurkat NFAT-bla M1, carbachol, beta-lactamase ratio, 5 h; at 7.69 µM (top of the series) unless noted
Procedure, shortened: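 Read-out: CCF4 FRET ratio (460 nm/530 nm) after 1 h RT dye loading, used for %activity and AC50 from titration series. Cells: Jurkat NFAT-β-lactamase/M1 line, treated with compound plus 1 uM carbachol for 5 h, 37 °C.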

[5] = Stat Signaling Pathway (AID 446; active means well fitted curve in either direction with a large enough effect, not every such curve was filed as active;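 further: ME-180 cervical cancer cells given 40 pM IL-6 alongside compound; SIE-controlled beta-lactamase reporter measured as 460/530 nm FRET emission ratio; on the % scale 0 is the no-effect control and ±100 the full control effect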); conditions: ME-180 SIE beta-lactamase reporter, IL-6 stimulated, 5 h; at 7.69 µM (top of the series) unless noted
Procedure, shortened: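 IL-6/STAT signaling read in ME-180 cells via an SIE beta-lactamase reporter. Stimulus was 40 pM IL-6 (its AC50) for 5 hrs, so both activation and inhibition register.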

[6] = biological target: Glucocorticoid receptor (Homo sapiens) (UniProt P04150); experiment: GR-EFC Redistribution (AID 451; calls by dose curve; further: potency means the concentration at half of the fitted maximal effect); conditions: CHO-K1 GR-EFC translocation, beta-gal luminescence, 2 h
Glucocorticoid receptor (Homo sapiens), sequence (P04150 whole entry, looked up, the tested form may be a part): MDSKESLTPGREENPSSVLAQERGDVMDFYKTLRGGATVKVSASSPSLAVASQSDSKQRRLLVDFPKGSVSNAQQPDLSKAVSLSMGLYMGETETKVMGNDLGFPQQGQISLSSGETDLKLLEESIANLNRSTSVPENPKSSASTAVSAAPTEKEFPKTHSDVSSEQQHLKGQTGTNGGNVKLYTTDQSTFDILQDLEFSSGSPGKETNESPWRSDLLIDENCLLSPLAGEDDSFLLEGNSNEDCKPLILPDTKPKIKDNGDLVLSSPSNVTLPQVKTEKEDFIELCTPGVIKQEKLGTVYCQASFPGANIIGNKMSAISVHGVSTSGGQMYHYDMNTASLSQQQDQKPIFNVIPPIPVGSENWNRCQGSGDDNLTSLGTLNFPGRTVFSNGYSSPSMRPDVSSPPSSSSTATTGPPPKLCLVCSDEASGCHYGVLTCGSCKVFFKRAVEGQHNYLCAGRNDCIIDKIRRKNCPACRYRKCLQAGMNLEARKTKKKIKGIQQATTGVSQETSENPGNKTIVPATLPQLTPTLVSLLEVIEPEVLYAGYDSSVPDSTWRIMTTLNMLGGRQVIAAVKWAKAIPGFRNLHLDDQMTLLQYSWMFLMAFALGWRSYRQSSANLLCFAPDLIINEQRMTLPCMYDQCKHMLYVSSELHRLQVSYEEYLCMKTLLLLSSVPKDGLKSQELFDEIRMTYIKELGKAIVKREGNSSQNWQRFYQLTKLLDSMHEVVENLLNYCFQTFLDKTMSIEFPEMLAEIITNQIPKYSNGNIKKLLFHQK
Procedure, shortened: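 Translocation of GR-ED fusion to nuclear EA restores b-gal, read by luminescence after 1 h room-temperature detection. Engineered CHO-K1 biosensor cells, 1,000/well, exposed 2 h at 37 C to titrations up to 46 uM final.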

[7] = biological target: Mitogen-activated protein kinase 10 (Mus musculus) (UniProt Q61831); experiment: JNK3 AlphaScreen Assay (AID 530; active means well fitted curve in either direction with a large enough effect, not every such curve was filed as active;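 further: kinase came from lysate of stimulated human HepG2 cells; signal reports phosphorylation of biotinylated GST-cJun 1-79 at Ser73 with 10 µM ATP; on the % scale 0 is the no-effect control and ±100 the full control effect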); conditions: JNK3 lysate, c-Jun phosphorylation; series mostly up to 57.1 µM
Procedure, shortened: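 Room-temperature AlphaScreen kinase assay; pre-activated HepG2 lysate as JNK3 source, biotin-GST-cJun(1-79) substrate, 10 uM ATP, compound 15 min preincubation.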

[8] = biological target: Cytochrome P450 3A4 (Homo sapiens) (UniProt P08684); experiment: qHTS Assay for Inhibitors and Substrates of Cytochrome P450 3A4 (AID 884); conditions: recombinant CYP3A4, Luciferin-PPXE luminescence; series mostly up to 57.1 µM; further: potency means the concentration at half of the fitted maximal effect; nearly all actives have a fitted effect of over 50% in size
Cytochrome P450 3A4 (Homo sapiens), sequence (P08684 whole entry, looked up): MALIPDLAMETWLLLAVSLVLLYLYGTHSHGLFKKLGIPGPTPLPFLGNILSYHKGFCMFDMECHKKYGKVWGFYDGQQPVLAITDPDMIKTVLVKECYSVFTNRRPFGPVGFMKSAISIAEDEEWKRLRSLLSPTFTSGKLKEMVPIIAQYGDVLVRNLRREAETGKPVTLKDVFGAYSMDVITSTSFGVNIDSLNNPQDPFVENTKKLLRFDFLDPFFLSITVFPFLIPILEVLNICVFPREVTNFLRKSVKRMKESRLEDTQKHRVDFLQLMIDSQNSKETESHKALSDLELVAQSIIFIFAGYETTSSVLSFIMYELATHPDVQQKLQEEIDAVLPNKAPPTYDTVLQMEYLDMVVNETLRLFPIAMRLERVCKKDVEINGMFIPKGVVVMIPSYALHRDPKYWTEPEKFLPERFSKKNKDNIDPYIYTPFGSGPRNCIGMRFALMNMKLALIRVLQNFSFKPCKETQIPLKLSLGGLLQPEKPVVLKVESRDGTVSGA
Procedure, shortened: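 20 nM human CYP3A4 with 25 uM Luciferin-PPXE (at KM) in 200 mM KPO4, preincubated 10 min with compound; NADPH regeneration started a 60 min RT reaction. Luciferin detected by luminescence, normalized to 57 uM ketoconazole as full inhibition.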

[9] = biological target: Cytochrome P450 3A4 (Homo sapiens) (UniProt P08684); experiment: qHTS Assay for Activators of Cytochrome P450 3A4 (AID 885); conditions: recombinant CYP3A4, Luciferin-PPXE luminescence, 60 min; series mostly up to 57.1 µM; further: nearly all actives have a fitted effect of over 65% in size
Procedure, shortened: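 Quantitative HTS format: compounds preincubated with 20nM human CYP3A4 and Luciferin-PPXE substrate at KM, reaction started by NADPH regeneration, stopped after 60 min, luciferase luminescence read 20 min later.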

[10] = biological target: Cytochrome P450 2C19 (Homo sapiens) (UniProt P33261); experiment: qHTS Assay for Inhibitors and Substrates of Cytochrome P450 2C19 (AID 899); conditions: recombinant CYP2C19, luciferin-H EGE luminescence; series mostly up to 57.1 µM; further: potency means the concentration at half of the fitted maximal effect; nearly all actives have a fitted effect of over 60% in size
Cytochrome P450 2C19 (Homo sapiens), sequence (P33261 whole entry, looked up): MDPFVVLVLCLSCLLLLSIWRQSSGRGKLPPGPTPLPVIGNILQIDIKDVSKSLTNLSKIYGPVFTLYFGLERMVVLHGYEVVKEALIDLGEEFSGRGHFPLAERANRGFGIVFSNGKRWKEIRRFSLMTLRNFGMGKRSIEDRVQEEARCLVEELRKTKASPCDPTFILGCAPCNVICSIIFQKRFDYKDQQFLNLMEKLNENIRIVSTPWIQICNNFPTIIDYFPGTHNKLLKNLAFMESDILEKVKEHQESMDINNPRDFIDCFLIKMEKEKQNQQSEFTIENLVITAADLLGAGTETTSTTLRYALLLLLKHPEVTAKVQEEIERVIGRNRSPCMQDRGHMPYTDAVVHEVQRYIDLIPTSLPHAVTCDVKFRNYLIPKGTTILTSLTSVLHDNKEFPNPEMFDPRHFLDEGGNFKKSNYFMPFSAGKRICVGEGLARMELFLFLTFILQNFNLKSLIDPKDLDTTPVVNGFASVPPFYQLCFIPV
Procedure, shortened: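 Reactions contain 5nM enzyme, 10uM Luciferin-H EGE (KM) and 50mM KPO4; compound preincubates 10 min at 37C, NADPH regeneration starts turnover for 60 min. Luminescence after detection reagent gives activity.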

[11] = Confirmation and Secondary Assay for Modulators of Hemoglobin Beta Chain Splicing at IVS2 654 locus (AID 910); conditions: HeLa EGFP-654 splicing reporter, GFP fluorescence, 48 h; series mostly up to 38.3 µM;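 further: HeLa cells stably carrying EGFP split by mutant beta-globin IVS2-654 intron; per-well total GFP intensity by laser scanning cytometry after 2-day treatment; % of control where 0% means no effect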
Procedure, shortened: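 Readout: per-well total peak green fluorescence (488 nm ex, 500–520 nm em) from objects 5–250 µm, reflecting correct splicing of an EGFP-654 reporter. Compounds were applied for 2 days at 37 °C to overnight-plated HeLa EGFP-654 cells; controls were DMSO and 500 nM IVS2-654 PNA.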

[12] = Confirmation and Secondary Assay for Modulators of Hemoglobin Beta Chain Splicing at IVS2 705 locus (AID 930); conditions: HeLa EGFP-705 splicing reporter, GFP fluorescence, 48 h; series mostly up to 38.3 µM;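 further: HeLa cells stably expressing the EGFP-705 splicing reporter; GFP fluorescence per well restored by corrected splicing of the IVS2-705 intron in EGFP; % of control where 0% means no effect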
Procedure, shortened: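 Assay measures total GFP intensity per well in HeLa EGFP-705 cells after 2 days with compound; mis-splicing normally truncates EGFP, so fluorescence indicates corrected splicing.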

[13] = qHTS Assay for Lipid Storage Modulators (AID 1519; calls by dose curve); conditions: Drosophila S3 cells, BODIPY lipid droplet/cell ratio, laser cytometry, cells loaded with oleic acid; for activity change, negative = inhibition: at 57.5 µM (top of the series)
Procedure, shortened: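 Cells seeded at 5,000 per well were treated with compounds over a concentration series and loaded with oleic acid (400 uM, as added). Lipid droplet fluorescence (488 nm excitation, 500-530 nm channel) was read by laser-scanning cytometry and normalized to 20 uM Triacsin C.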

[14] = biological target: Ubiquitin carboxyl-terminal hydrolase 1 (Homo sapiens) (UniProt O94782); experiment: Inhibitors of USP1/UAF1: Pilot qHTS (AID 504865); conditions: purified USP1/UAF1, Ub-rhodamine cleavage fluorescence; series mostly up to 54.9 µM; further: potency means the concentration at half of the fitted maximal effect; nearly all actives have a fitted effect of over 35% in size
Ubiquitin carboxyl-terminal hydrolase 1 (Homo sapiens), sequence (O94782 whole entry, looked up): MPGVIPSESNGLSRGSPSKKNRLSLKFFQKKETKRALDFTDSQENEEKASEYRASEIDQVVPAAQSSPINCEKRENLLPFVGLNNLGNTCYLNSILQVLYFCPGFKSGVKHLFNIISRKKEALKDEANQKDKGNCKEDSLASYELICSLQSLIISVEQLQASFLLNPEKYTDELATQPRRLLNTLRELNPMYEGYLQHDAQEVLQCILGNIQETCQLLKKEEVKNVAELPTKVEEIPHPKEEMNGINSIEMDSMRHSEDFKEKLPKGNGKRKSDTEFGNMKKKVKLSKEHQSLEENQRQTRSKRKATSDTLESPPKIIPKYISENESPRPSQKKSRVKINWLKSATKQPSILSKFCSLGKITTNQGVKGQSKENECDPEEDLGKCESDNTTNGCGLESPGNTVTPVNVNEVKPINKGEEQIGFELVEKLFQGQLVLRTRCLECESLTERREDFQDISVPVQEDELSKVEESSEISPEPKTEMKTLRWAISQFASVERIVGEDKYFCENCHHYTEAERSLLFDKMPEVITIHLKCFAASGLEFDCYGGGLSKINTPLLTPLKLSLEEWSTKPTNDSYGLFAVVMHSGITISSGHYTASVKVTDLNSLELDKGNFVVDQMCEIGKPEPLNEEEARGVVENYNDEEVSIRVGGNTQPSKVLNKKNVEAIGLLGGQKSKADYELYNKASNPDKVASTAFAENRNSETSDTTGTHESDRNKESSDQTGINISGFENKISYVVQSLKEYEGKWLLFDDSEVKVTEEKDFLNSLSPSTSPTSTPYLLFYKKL
Procedure, shortened: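 1nM USP1/UAF1 + cpd, 15 min RT; start w/ Ub-Rho 150nM final; kinetic FL 480/540 nm, 6 reads q60 s. Buffer 50mM HEPES pH 7.8, 0.5mM EDTA, 1mM TCEP, 0.01% Tween-20, 0.1 mg/ml BSA.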

[15] = Primary qHTS for small molecule stabilizers of the endoplasmic reticulum resident proteome: Secreted ER Calcium Modulated Protein (SERCaMP) assay (AID 1508630); conditions: SH-SY5Y GLuc-SERCaMP (Gaussia luciferase released on ER calcium loss) secretion, thapsigargin, luminescence; series mostly up to 38.4 µM; further: on the % scale 0 is the no-effect control and ±100 the full control effect
Procedure, shortened: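 GLuc-SERCaMP-expressing SH-SY5Y cells, pretreated 16 h with compound, are challenged with thapsigargin to empty ER calcium stores; after 4 h, coelenterazine is added directly to the medium and luminescence is imaged.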

[16] = biological target: Glucocorticoid receptor (Homo sapiens) (UniProt P04150); experiment: GR-GFP Redistribution (AID 450;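 active means compounds whose dose series gives a full or clear partial fitted curve of increased nuclear translocation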; further: potency means the concentration at half of the fitted maximal effect); conditions: U2OS GR-GFP nuclear translocation, laser cytometry, 2 h
[17] = biological target: 3',5'-cyclic-AMP phosphodiesterase 4B (Homo sapiens) (UniProt Q07343); experiment: qHTS Assay for Inhibitors of PDE-IV (AID 607; active means well fitted activation curve with a large enough effect in the main read-out, with a control signal flat, not every such curve was filed as active; further: % of control where 0% means no effect); conditions: HEK293 ACTOne CNG channel cells, membrane potential fluorescence; series mostly up to 22.9 µM
3',5'-cyclic-AMP phosphodiesterase 4B (Homo sapiens), sequence (Q07343 whole entry, looked up): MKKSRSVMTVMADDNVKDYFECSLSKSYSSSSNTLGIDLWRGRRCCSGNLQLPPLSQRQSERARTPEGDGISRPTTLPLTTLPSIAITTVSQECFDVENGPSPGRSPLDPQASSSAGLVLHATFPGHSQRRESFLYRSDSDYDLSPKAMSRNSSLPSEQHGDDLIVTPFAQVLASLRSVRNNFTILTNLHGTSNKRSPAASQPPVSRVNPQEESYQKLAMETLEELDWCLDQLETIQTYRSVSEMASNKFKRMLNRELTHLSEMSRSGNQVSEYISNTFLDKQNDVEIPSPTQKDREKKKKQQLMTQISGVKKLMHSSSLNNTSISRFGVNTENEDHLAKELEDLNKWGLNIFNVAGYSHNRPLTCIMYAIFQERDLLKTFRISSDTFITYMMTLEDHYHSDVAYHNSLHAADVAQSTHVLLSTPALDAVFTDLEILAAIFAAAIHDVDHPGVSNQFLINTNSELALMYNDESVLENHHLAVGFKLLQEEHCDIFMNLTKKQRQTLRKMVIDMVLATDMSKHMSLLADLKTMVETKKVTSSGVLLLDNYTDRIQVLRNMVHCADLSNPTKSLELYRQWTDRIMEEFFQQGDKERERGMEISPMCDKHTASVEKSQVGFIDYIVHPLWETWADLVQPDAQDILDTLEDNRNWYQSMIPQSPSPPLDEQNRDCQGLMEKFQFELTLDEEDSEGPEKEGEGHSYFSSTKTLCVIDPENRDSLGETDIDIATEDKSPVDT
Procedure, shortened: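 Live HEK293 cells with a modified cyclic nucleotide-gated (CNG) channel report intracellular cAMP via membrane-potential dye fluorescence (ex 535/em 590 nm). Endogenous PDE-IV was targeted. Compounds were tested at up to 22.9 uM final; RO 20-1724 100 uM served as control.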

[18] = biological target: Cytochrome P450 2C9 (Homo sapiens) (UniProt P11712); experiment: qHTS Assay for Inhibitors and Substrates of Cytochrome P450 2C9 (AID 883); conditions: recombinant CYP2C9, luciferin-H luminescence, 60 min; series mostly up to 57.1 µM; further: on the % scale 0 is the no-effect control and ±100 the full control effect; nearly all actives have a fitted effect of over 60% in size
Cytochrome P450 2C9 (Homo sapiens), sequence (P11712 whole entry, looked up): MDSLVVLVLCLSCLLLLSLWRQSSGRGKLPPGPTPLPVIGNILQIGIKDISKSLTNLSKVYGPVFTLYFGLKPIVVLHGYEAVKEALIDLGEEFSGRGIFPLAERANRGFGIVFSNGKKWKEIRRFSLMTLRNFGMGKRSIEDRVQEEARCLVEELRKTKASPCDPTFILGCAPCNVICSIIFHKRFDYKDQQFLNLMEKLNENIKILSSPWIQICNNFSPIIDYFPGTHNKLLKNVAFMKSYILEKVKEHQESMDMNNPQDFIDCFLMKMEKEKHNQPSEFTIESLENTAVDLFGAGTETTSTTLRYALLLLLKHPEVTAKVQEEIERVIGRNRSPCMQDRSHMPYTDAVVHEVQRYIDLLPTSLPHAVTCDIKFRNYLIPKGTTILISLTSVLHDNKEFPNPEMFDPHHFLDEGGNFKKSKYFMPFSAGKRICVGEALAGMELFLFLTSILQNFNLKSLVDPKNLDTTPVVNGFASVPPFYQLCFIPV
Procedure, shortened: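 Turnover of Luciferin-H (100uM, KM) by 10nM human CYP2C9 was measured over 60 min at 37C with NADPH regeneration; inhibitors and some substrates reduce luminescence. Data normalized to sulphaphenazole 57uM.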

[19] = qHTS Assay for Identification of Small Molecule Agonists for Hypoxia Response Element Signaling Pathway (AID 914; active means well fitted activation curve with a large enough effect in the signal ratio, with a control signal flat, not every such curve was filed as active; the % refers to the signal ratio; further: % of control where 0% means no effect); conditions: ME-180 (cervical carcinoma) HRE-bla reporter, beta-lactamase ratio, CoCl2, 17 h; activation: stronger effect = higher value
Procedure, shortened: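 Compounds in a titration series were added to ME-180 reporter cells alongside an EC50 level of CoCl2. After 17 hours, beta-lactamase activity was read as the 460nm/530nm emission ratio of CCF4, giving AC50 values.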

[20] = measured here: cell count channel max response
[21] = measured here: lipid channel max response

COc1ccccc1CNc1ccnc(-c2ccoc2)n1
-15.1%: max response [13, 20]
active: Potency [3] 1.58 µM | Potency [8] 2.51 µM | Potency [10] 7.94 µM | Potency [14] 50.1 µM
inactive: Potency [1] > 11.4 µM | activity change, negative = inhibition [2] -2.58% | activity change, negative = inhibition [4] -21% | activity, negative = inhibition [5] -4.66% | Potency [6] > 46 µM | outcome [7] | Potency [9] | outcome [11] | outcome [12] | activity change, negative = inhibition [13] 8.47% | Potency [15]
2.83%: max response [13, 21]

CNc1nc(-c2ccccc2Cl)nc2ccccc12
-2.38%: max response [13, 21]
active: Potency [1] 5.87 µM | Potency [3] 0.126 µM
-3.59%: max response [13, 20]
inactive: activity change, negative = inhibition [2] -4.05% | activity change, negative = inhibition [4] 12.6% | activity, negative = inhibition [5] -8.45% | Potency [16] > 46 µM | Potency [6] > 46 µM | outcome [7] | Potency [17] | activity change, negative = inhibition [18] 75.1% [at 2.29 µM] | Potency [9] | outcome [11] | activation [19] 11.6% | outcome [12] | activity change, negative = inhibition [13] 5.07% | Potency [15]
